PubChem BioAssay (Tox21)
Results filed as inconclusive are left out. Activity calls are given as the source filed them. Unless noted, the call rests on the fitted dose curve; in most records, active means well fitted curve in the direction sought with a large enough effect in the repeat runs; inconclusive means weak or mixed curves; inactive means no such curve, though single readings can be large; an effect the other way counts as inactive or inconclusive.

How the values were obtained:
[1] = qHTS assay to identify small molecule antagonists of the constitutive androstane receptor (CAR) signaling pathway - cell viability counter screen (AID 1224837); details: HepG2-CYP2B6-hCAR viability, CellTiter-Fluor, 23 h, co-treated with 50 nM CITCO; series mostly up to 92.4 µM; further: nearly all actives have a fitted effect of over 45% in size
In short: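 In quantitative HTS format, compounds at 15 concentrations were applied to HepG2 cells double-transfected with hCAR and CYP2B6-2.2kb under 50 nM CITCO stimulation; live-cell protease activity was read after 23 hr via CellTiter-Fluor.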

[2] = target: Nuclear receptor subfamily 1 group I member 3 (Homo sapiens) (UniProt Q14994); test: qHTS assay to identify small molecule antagonists of the constitutive androstane receptor (CAR) signaling pathway (AID 1224838); details: HepG2-CYP2B6-hCAR luciferase, CITCO-stimulated, 24 h; series mostly up to 92.4 µM; further: nearly all actives have a fitted effect of over 40% in size
In short: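 CITCO-stimulated (50 nM final) HepG2 cells stably transfected with hCAR and CYP2B6-2.2kb luciferase were exposed to compounds at 15 concentrations for 24 h at 37 C/5% CO2. A luciferase reagent was added and luminescence recorded after 30 min.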

[3] = target: Nuclear receptor subfamily 1 group I member 3 (Homo sapiens) (UniProt Q14994); test: qHTS assay to identify small molecule agonists of the constitutive androstane receptor (CAR) signaling pathway (AID 1224839); details: HepG2 hCAR CYP2B6-luciferase, agonist mode, 24 h; series mostly up to 42.5 µM;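 further: HepG2 cells stably carrying human CAR and a CYP2B6 luciferase reporter; nearly all actives have a fitted effect of over 15% in size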
In short: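 Stable hCAR/CYP2B6-2.2kb HepG2 line in DMEM with 10% FBS; compounds (15 concentrations) and 0.75 uM PK11195 final, 24 h at 37 C/5% CO2, then ONE-Glo luminescence after 30 min.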

[4] = qHTS assay to identify small molecule antagonists of the estrogen related receptor signaling pathway with the pleiotropic PPARgamma coactivator (PGC) from Tox21 10K library - cell viability counter screen (AID 1224840; active means well fitted cell-killing curve with a large enough effect in the repeat runs, not every such curve was filed as active; further: nearly all actives have a fitted effect of over 40% in size); details: PGC/ERR reporter cells viability, CellTiter-Fluor, 17.5 h; series mostly up to 92.4 µM
In short: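 Viability counter screen, PGC/ERR cells: 17.5 h compound exposure at 37 C, CellTiter-Fluor fluorescence endpoint.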

[5] = qHTS assay to identify small molecule agonists of the hypoxia (HIF-1) signaling pathway - cell viability counter screen (AID 1224844; calls by dose curve; further: nearly all actives have a fitted effect of over 50% in size); details: HRE-bla ME-180 viability, CellTiter-Glo luminescence, 17 h; series mostly up to 76.8 µM
In short: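 Same wells as the HIF-1 reporter screen; ME-180 cells carrying HRE-bla, 17 hr treatment at 37C; CellTiter-Glo luminescence read after 30 min at room temperature.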

[6] = qHTS assay to identify small molecule agonists of the constitutive androstane receptor (CAR) signaling pathway - cell viability counter screen (AID 1224836); details: HepG2-CYP2B6-hCAR viability, CellTiter-Fluor, 23 h, PK11195 added to every well; series mostly up to 92.4 µM; further: nearly all actives have a fitted effect of over 45% in size
In short: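 Fluorescence from CellTiter-Fluor indicates live cells after 23 h exposure. The human hepatoma line expresses hCAR and a CYP2B6-2.2kb reporter. Incubation medium contains 0.75 uM PK11195 (final).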

[7] = target: Thyrotropin receptor (Homo sapiens) (UniProt P16473); test: qHTS assay to identify small molecule agonists of the thyroid stimulating hormone receptor (TSHR) signaling pathway (AID 1224843; calls by dose curve; further: nearly all actives have a fitted effect of over 45% in size); details: TSHR-HEK293 cells, cAMP HTRF, agonist mode, 30 min; series mostly up to 92.4 µM
In short: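 Using 15 concentrations per compound in triplicate, cAMP production was monitored in TSHR-HEK293 cells after 30 min compound incubation at RT; HTRF reagents followed, with fluorescence intensity recorded after 1 h.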

[8] = qHTS assay to identify small molecule antagonists of the estrogen related receptor signaling pathway with the pleiotropic PPARgamma coactivator (PGC) from Tox21 10K library (AID 1224841; call rule not given here; further: actives are mostly falling curves and most rising ones were filed inactive; nearly all actives have a fitted effect of over 50% in size); details: PGC/ERR reporter cell line, ONE-Glo luciferase, 18 h; series mostly up to 92.4 µM
In short: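 In the PGC/ERR line, DMSO solutions of test chemicals are pin-delivered to 2,000 cells/well six hours after dispensing. Following eighteen hours' incubation, One-Glo reagent is added and luminescence recorded.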

[9] = qHTS assay to identify small molecule agonists of the estrogen related receptor signaling pathway with the pleiotropic PPARgamma coactivator (PGC) from Tox21 10K library (AID 1224842); details: PGC/ERR reporter cell line, luciferase ONE-Glo, 18 h; series mostly up to 92.4 µM; further: nearly all actives have a fitted effect of over 15% in size
In short: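 PGC/ERR reporter cells (NTP line) were seeded 2,000 per well, rested 6 h at 37 C/5% CO2, then pin-dosed with compounds in DMSO for 18 h at 37 C; luciferase read by One-Glo luminescence after 30 min at room temperature.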

Measured: Potency

Chain of Nuclear receptor subfamily 1 group I member 3 (Homo sapiens) (Q14994 whole entry, looked up): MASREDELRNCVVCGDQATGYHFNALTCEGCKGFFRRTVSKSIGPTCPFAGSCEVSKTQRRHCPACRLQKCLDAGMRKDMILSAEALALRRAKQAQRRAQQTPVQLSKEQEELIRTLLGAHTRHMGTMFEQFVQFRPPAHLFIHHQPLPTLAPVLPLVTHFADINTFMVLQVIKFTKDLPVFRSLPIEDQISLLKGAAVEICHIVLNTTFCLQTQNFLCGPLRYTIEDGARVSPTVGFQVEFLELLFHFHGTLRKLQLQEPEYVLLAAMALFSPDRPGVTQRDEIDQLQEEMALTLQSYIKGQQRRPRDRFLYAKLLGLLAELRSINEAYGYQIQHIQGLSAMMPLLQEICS
Chain of Thyrotropin receptor (Homo sapiens) (P16473 whole entry, looked up): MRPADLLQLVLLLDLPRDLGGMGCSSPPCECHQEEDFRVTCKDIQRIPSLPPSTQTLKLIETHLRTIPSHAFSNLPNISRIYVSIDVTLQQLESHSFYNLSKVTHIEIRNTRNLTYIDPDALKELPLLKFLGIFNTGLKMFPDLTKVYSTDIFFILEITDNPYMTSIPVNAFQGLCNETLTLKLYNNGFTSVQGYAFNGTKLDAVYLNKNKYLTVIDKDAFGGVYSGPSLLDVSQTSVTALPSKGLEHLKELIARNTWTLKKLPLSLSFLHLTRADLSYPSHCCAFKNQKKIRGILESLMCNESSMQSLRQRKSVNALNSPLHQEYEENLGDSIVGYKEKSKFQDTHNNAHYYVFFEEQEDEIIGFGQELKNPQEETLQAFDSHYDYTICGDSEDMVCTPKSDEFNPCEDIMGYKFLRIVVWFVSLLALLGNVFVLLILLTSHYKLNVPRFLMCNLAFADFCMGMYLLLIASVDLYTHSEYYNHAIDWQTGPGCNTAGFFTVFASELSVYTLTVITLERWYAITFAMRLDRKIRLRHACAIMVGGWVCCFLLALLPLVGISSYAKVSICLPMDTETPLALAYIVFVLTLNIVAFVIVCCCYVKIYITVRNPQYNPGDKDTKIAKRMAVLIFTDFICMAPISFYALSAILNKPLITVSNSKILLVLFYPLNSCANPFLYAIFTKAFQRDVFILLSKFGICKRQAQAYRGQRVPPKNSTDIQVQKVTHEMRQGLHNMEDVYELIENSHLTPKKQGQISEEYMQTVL

OCCNCc1ccccc1
inactive: [1] | [2] | [3] | [4] | [5]

CC(C)Cc1ccc(C(C)C(=O)OCc2ccccn2)cc1 (centres undefined)
inactive: [6] | [1] | [4] | [5]

Cc1oc(-c2ccccc2)nc1CCOc1cccc2c1ccn2CCC(=O)O
inactive: [6] | [2] | [3] | [4] | [7] | [5]

CC(=O)[O][Al]
inactive: [6] | [1] | [4] | [8] | [9] | [5]

O=C(O)C(S)C(S)C(=O)O (centres undefined)
inactive: [6] | [2] | [3] | [4] | [7] | [5]

CN1Cc2cc(C(=O)N3CCC(C4CCNCC4)CC3)ccc2NC(CC(=O)O)C1=O (centres undefined)
inactive: [6] | [2] | [4] | [8] | [9] | [7] | [5]
